The results in this text go back to the supplement of paper PMC12494721.

Counter-ions that a name gives are not always drawn. Unmarked numbers belong to inactive results.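 Rule for the calls: for the amine columns active = adjusted P below 0.05 in both replicates with a change the same way and a mean fold change under 0.8 or over 1.25; inactive = the rest.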

The first experiment has as its system Ruminococcus gnavus DSM 108212. The experiment in a line: fold change of Tryptamine concentration vs plate DMSO controls (fold change (ratio)); higher = more amine produced, active = hit call of the paper (significant change in both replicates, either direction). Conditions: 20 µM; incubation time: 27 h, anaerobic, 37 °C. The procedure, abridged:
(§1)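 Amine values are fold changes relative to DMSO-only wells on the same plate. They derive from 27 h, 37 °C anaerobic mGAM cultures of four gut bacterial strains in 80 µL wells, dosed at 20 µM final, or 50 µM final for sweeteners. Extraction of the whole culture, LC–triple-quadrupole MS in dynamic MRM mode, external calibration curves and within-batch drift correction were used, with 2 biological replicates averaged.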
As for `c1cc2ccc3cccc4ccc(c1)c2c34` [Pyrene], the “fold change of Tryptamine concentration” value is 1.03. Same read-out and setting: the figure for `COc1cccc(C2(O)CCCCC2CN(C)C)c1` (stereo unspecified) [Tramadol hydrochloride] is 0.925; for `NC(=O)CN1CC(O)CC1=O` (stereo unspecified) [Oxiracetam] it is 1.1. On the same count and under the same terms, the value for `O=C(NC(=O)c1c(F)cccc1F)Nc1ccc(Cl)cc1` was 0.999.

Another experiment deals with Escherichia coli IAI1. As to the kind of experiment: fold change of Putrescine concentration vs plate DMSO controls (fold change (ratio)); higher = more amine produced, active = hit call of the paper (significant change in both replicates, either direction). Conditions: 20 µM; incubation time: 27 h, anaerobic, 37 °C. The method, boiled down:
as §1
For the compound `CCCC(C)(COC(N)=O)COC(=O)NC(C)C` (stereo unspecified) [Carisoprodol], the “fold change of Putrescine concentration” value is 1.02. Same read-out and setting: the figure for `CCC1(c2cccc(O)c2)CCCCN(C)C1` (stereo unspecified) [Meptazinol hydrochloride] is 1.03; for `CC(C)(C)NCC(O)c1ccccc1Cl` (stereo unspecified) [Tulobuterol hydrochloride] it is 1.07; for `C[C@]12CCC(=O)C(O)=C1CC[C@@H]1[C@@H]2CC[C@]2(C)C(=O)CC[C@@H]12` [Formestane] it is 1.02.

In the case of `C=C(C)[C@@H]1[C@H]2OC(=O)[C@@H]1[C@]1(O)C[C@H]3O[C@]34C(=O)O[C@H]2[C@]14C` [Picrotoxinin], the “fold change of Putrescine concentration” value is 0.898.

For `CCOc1cc(Oc2ccc(C(F)(F)F)cc2Cl)ccc1[N+](=O)[O-]`, the “fold change of Putrescine concentration” value was 0.953. Same read-out and setting: the value for `O=C(O)C(F)(F)C(F)(F)C(F)(F)C(F)(F)C(F)(F)C(F)(F)C(F)(F)C(F)(F)C(F)(F)F` [PFDeA (Perfluorodecanoic acid)] was 1.02; that for `CC[C@@H](CO)NC(=O)[C@@H]1C=C2c3cccc4[nH]cc(c34)C[C@H]2N(C)C1` [Methylergometrine maleate] was 0.965; that for `O=C(O)C(F)(F)C(F)(F)C(F)(F)C(F)(F)C(F)(F)C(F)(F)C(F)(F)F` [PFOA (Perfluorooctanoic acid)] was 1.03. On the same count and under the same terms, the figure for `COc1ccc2c(c1)[C@]13CCCC[C@@H]1[C@H](C2)N(C)CC3` [Dextromethorphan hydrobromide monohydrate] is 0.962; for `CCOP(=S)(OCC)Oc1cc(C)nc(C(C)C)n1` it is 1; for `CC(=O)NC1CCSC1=O` (stereo unspecified) [Citiolone] it is 1.02.

On to `CCCCN(CCCC)N=O` [DBNA (N-nitrosodibutylamine)], for which the “fold change of Putrescine concentration” value was 1.03. In the case of `CC[C@H](C)[C@H]1O[C@]2(C=C[C@@H]1C)C[C@@H]1C[C@@H](C/C=C(\C)[C@@H](O[C@H]3C[C@H](OC)[C@@H](O[C@H]4C[C@H](OC)[C@@H](O)[C@H](C)O4)[C@H](C)O3)[C@@H](C)/C=C/C=C3\CO[C@@H]4[C@H](O)C(C)=C[C@@H](C(=O)O1)[C@]34O)O2.CO[C@H]1C[C@H](O[C@H]2[C@H](C)O[C@@H](O[C@@H]3/C(C)=C/C[C@@H]4C[C@@H](C[C@]5(C=C[C@H](C)[C@@H](C(C)C)O5)O4)OC(=O)[C@@H]4C=C(C)[C@@H](O)[C@H]5OC/C(=C\C=C\[C@@H]3C)[C@]54O)C[C@@H]2OC)O[C@@H](C)[C@@H]1O`, the “fold change of Putrescine concentration” value was 0.989.

As to `C=CCC1(CC(C)C)C(=O)NC(=O)NC1=O` [Butalbital], the “fold change of Putrescine concentration” value was 0.995. Still for that read-out and setting: the value for `NCC(CC(=O)O)c1ccc(Cl)cc1` (stereo unspecified) [Baclofen] was 1.09; that for `N#Cc1cc(Br)c(O)c(Br)c1` was 1.23. On to `N#CC(CCc1ccc(Cl)cc1)(Cn1cncn1)c1ccccc1` (stereo unspecified), for which the “fold change of Putrescine concentration” value was 1.07. Still for that read-out and setting: the value for `CN(C)C(=O)Oc1ccc[n+](C)c1` [Pyridostigmine iodide] was 0.993; that for `CC(C)C[C@H](CN)CC(=O)O` [Pregabalin] was 1.03; that for `Clc1ccc(C(OCCN2CCCCC2)c2ccccc2)cc1` (stereo unspecified) [Cloperastine hydrochloride] was 1.06. The same measure, in the same setting: the figure for `O=[N+]([O-])c1ccc2ccc3cccc4ccc1c2c34` [1-Nitropyrene] is 1.03; for `COCC(=O)N(c1c(C)cccc1C)C(C)C(=O)OC` (stereo unspecified) it is 1.04. As to `CCCN1C[C@H](CSC)C[C@@H]2c3cccc4[nH]cc(c34)C[C@H]21` [Pergolide mesylate], the “fold change of Putrescine concentration” value is 0.968. `COc1cc(OC)nc(NC(=O)NS(=O)(=O)c2ncccc2C(=O)N(C)C)n1`: the “fold change of Putrescine concentration” value is 0.924. Same read-out and setting: the figure for `CNC(C)(C)Cc1ccccc1` [Mephentermine hemisulfate] is 1.03. Still for that read-out and setting: the figure for `CC1(C)C(C=C(Cl)Cl)C1C(=O)OC(C#N)c1ccc(F)c(Oc2ccccc2)c1` (mixture of isomers) is 0.971; for `CCC1(CC)C(=O)C=CNC1=O` [Pyrithyldione] it is 1.01; for `COP(=S)(OC)Oc1nc(Cl)c(Cl)cc1Cl` it is 0.986. With `Nc1nc(N)nc(NC2CC2)n1` [Cyromazine], the “fold change of Putrescine concentration” value is 1.02.

For the compound `ClC1C(Cl)C(Cl)C(Cl)C(Cl)C1Cl` (stereo unspecified), the “fold change of Putrescine concentration” value is 1. On the same count and under the same terms, the figure for `CCCN(CCC)C(=O)SCc1ccccc1` is 1.02.

As to `Cc1ccccc1[N+](=O)[O-]` [2-Nitrotoluene], the “fold change of Putrescine concentration” value is 0.996. `c1cc2ccc3cccc4ccc(c1)c2c34` [Pyrene]: the “fold change of Putrescine concentration” value was 1.01.

Take `COc1cccc(C2(O)CCCCC2CN(C)C)c1` (stereo unspecified) [Tramadol hydrochloride]: the “fold change of Putrescine concentration” value is 1.05. Same read-out and setting: the value for `NC(=O)CN1CC(O)CC1=O` (stereo unspecified) [Oxiracetam] was 0.941. Same read-out and setting: the value for `O=C(NC(=O)c1c(F)cccc1F)Nc1ccc(Cl)cc1` was 0.982.
